Values without a mark were called inactive. No rule for the calls is given here.
Test: Pseudomonas biofilm growth suppression – PAO1 strain, BacTiter-Glo luminescence, LB-PBS, primary screen (AID 1144)
Settings: P. aeruginosa PAO1 biofilm, 12 h, higher = more signal

Compared with `COCCCNC(=O)[C@@H]1c2ccccc2C(=O)N(C2Cc3ccccc3C2)[C@H]1c1ccc(CO)cc1`, `NCCCCCNC(=O)[C@H]1C[C@H]2C(=O)N[C@@H](Cc3ccccc3)C(=O)N2[C@H]1c1ccc(O)cc1` is lower in z-score: 0.48 for the first, -0.0304 for the second.

First: COc1ccc([Si](C)(C)[C@H]2[C@H](CCO)O[C@@]3(C(=O)N(Cc4ccccc4)c4ccc(N5CCOC5=O)cc43)[C@@H]2C)cc1
Second: COc1ccc([Si](C)(C)[C@H]2[C@H](CCO)O[C@@]3(C(=O)N(Cc4ccccc4)c4ccc(N5C(=O)c6ccccc6Oc6ccccc65)cc43)[C@@H]2C)cc1
The z-score of the first is lower: -0.521 for the first, -0.0823 for the second.

First: C[C@@]12COC[C@]13C=C(Br)[C@H](C2)[C@@]1(CO1)C3=O
Second: CC(C)N1CC=CC23O[C@@H]4/C=C\CCCOC(=O)C4[C@H]2C(=O)N(CCCCCCO)[C@@H]3C1=O (stereo partly drawn)
The z-score of the first is higher: 0.708 for the first, -0.0303 for the second.

Compared with `Nc1cc(Br)ccc1C(=O)O`, `C=C(/C(=C/C[C@@H](OC(C)=O)c1ccc(CO)o1)c1cc(C(=O)OC)ccc1OC)C(C)C` is lower in z-score: 0.0538 for the first, -0.0434 for the second.

Compared with `COC(=O)[C@@]1(Cc2ccccc2)[C@H]2c3cc(C(=O)N(C)C)n(CCn4cc([N+](=O)[O-])nc4C)c3C[C@H]2CN1C(=O)c1ccccc1`, `[N-]=[N+]=NCc1ccccc1[C@@H]1OC(c2ccc(OCCCO)cc2)=N[C@]1(Cc1ccccc1)C(=O)NCCN1CCOCC1` is lower in z-score: 0.331 for the first, 0.0636 for the second.

Going from `CC(C)C(=C=CC[C@H](O)c1cccc(OCCO)c1)CCO` to `C=C[C@H](C)[C@H](OC(=O)Nc1ccc(OC)cc1)c1ccc(OCCO)cc1`, the z-score rises from -0.461 to 0.133.

First: C=CCN1C(=O)[C@]2(O[C@H](CCO)[C@@H]([Si](C)(C)c3ccc(OC)cc3)[C@@H]2C)c2cc(NC(=O)c3ccc(OC)cc3)ccc21
Second: C=CCNC(=O)[C@@H]1[C@H]2C(=O)O[C@H](c3ccccc3)[C@H](c3ccccc3)N2[C@H](c2ccc(OCCO)cc2)[C@@]12C(=O)N(C(=O)OCCOC)c1ccc(C#CCCO)cc12
The z-score of the first is higher: -0.236 for the first, -0.594 for the second.

First: CC(=O)NCCCC[C@@H]1NC(=O)[C@@H]2C[C@H](C(=O)NCCCCCCN)[C@H](c3cccc(OCCO)c3)N2C1=O
Second: O=C(CS)NCCCCCNC(=O)[C@@H]1C[C@@H]2C(=O)N[C@@H](Cc3ccccc3)C(=O)N2[C@@H]1c1cccc(OCCO)c1
The z-score of the first is higher: 0.615 for the first, -0.042 for the second.

Going from `CN(C)CCCCNC(=O)[C@H]1C[C@H]2C(=O)N[C@@H](CCCC[N+](C)(C)C)C(=O)N2[C@H]1c1ccc(O)cc1` to `NCCCCCNC(=O)[C@@H]1C[C@@H]2C(=O)N3CCC[C@H]3C(=O)N2[C@@H]1c1ccc(O)cc1`, the z-score falls from 1.04 to -0.113.

Compared with `O=C(CS)NCCCCCCNC(=O)[C@@H]1C[C@@H]2C(=O)NCC(=O)N2[C@@H]1c1ccc(O)cc1`, `NC(=O)[C@H]1[C@@H]2C(=O)O[C@@H](c3ccccc3)[C@@H](c3ccccc3)N2[C@@H](c2ccc(O)cc2)[C@]12C(=O)Nc1ccccc12` is higher in z-score: -1.26 for the first, 0.191 for the second.

First: O=C1C2C=CC(C(O)c3ccc4c(c3)OCO4)N(Nc3ccccc3)C2C(=O)N1c1ccccc1 (stereo not drawn)
Second: COc1cc(NN2C(C(O)c3ccc(I)cc3)C=CC3C(=O)N(c4ccccc4)C(=O)C32)cc(OC)c1OC (stereo not drawn)
The z-score of the first is higher: -0.648 for the first, -1.28 for the second.

Going from `COc1cc(NN2C(C(O)c3ccccc3)C=CC3C(=O)N(C)C(=O)C32)cc(OC)c1OC` (stereo not drawn) to `CC=CC(O)C1C=CC2C(=O)NC(=O)C2N1Nc1ccccn1` (stereo not drawn), the z-score falls from -0.426 to -0.587.

First: COCCOC(=O)N1C(=O)[C@@]2(c3ccccc31)[C@H](c1ccccc1OCCO)N1[C@H](c3ccccc3)[C@H](c3ccccc3)OC(=O)[C@H]1[C@@H]2C(N)=O
Second: COc1ccc(C#Cc2ccc3c(c2)[C@]2(C(=O)N3)[C@H](C(=O)N3CCCCCCC3)[C@H]3C(=O)O[C@H](c4ccccc4)[C@H](c4ccccc4)N3[C@@H]2c2ccc(O)cc2)cc1
The z-score of the first is higher: -0.0116 for the first, -0.768 for the second.

First: [N-]=[N+]=NCc1ccccc1[C@@H]1OC(c2ccc(OCCCO)cc2)=N[C@]1(Cc1ccccc1N=[N+]=[N-])C(=O)NCCN1CCOCC1
Second: C=C(/C(=C/C[C@H](OC(=O)c1ccncc1)c1ccccc1OCCO)c1cnc2ccccc2c1)C(C)C
The z-score of the first is higher: 1.07 for the first, -0.91 for the second.

From PubChem BioAssay
